The record followed here is PubChem BioAssay (EPA / NIEHS).

A word on the AC50: it is the midpoint of the concentration-response curve, whichever way the signal moves.

The target of assay [1] is Transcription factor E2F1 (Homo sapiens) (UniProt Q01094). Description: ATG_E2F_CIS: Attagene CIS-FACTORIAL HepG2 Assay for human E2F Transcription Factor 1 (AID 2282935). The note with it: HepG2 Attagene cis-reporter, E2F reporter RNA transcripts; actives raise or lower the signal. The procedure, abridged:
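Multiplexed cis-reporter assay: HepG2, transient transfection, 24 h dosing, mRNA quantitation by labeled RT-PCR and CE.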

Assay [2] is described as follows: ATG_E_Box_CIS: Attagene CIS-FACTORIAL HepG2 Assay for human Enhancer Box (E-box) (AID 2282936). Particulars: HepG2 E-box cis-reporter transcription, actives raise or lower the signal. The method, boiled down: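 Multiplexed CIS reporter system in transiently transfected HepG2 cells measures native transcription factor activity. Reporter RNA after 24 h exposure is profiled by RT-PCR-capillary electrophoresis.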

The nature of assay [3]: ATG_M_61_CIS: Attagene CIS-FACTORIAL HepG2 Assay for M61 Transcription Factor (Internal Marker) (AID 2282937). The note with it: HepG2 Attagene CIS-FACTORIAL M61 internal marker reporter; actives raise or lower the signal. The method, boiled down: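 Transfect HepG2 with MRTUs; dose 24 h; isolate RNA; reverse-transcribe with DNase I treatment; PCR-amplify, FAM-label and cut with HpaI for 2 h at 37 C; resolve by CE. Bidirectional fitting against DMSO.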

Assay [4] is described as follows: ATG_EGR_CIS: Attagene CIS-FACTORIAL HepG2 Assay for human Early Growth Response 1 (EGR1) (AID 2282938). The note with it: HepG2 Attagene CIS-FACTORIAL EGR reporter mRNA; actives raise or lower the signal. The procedure, abridged: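 After a 24 h treatment of transiently transfected HepG2 cells, total RNA was reverse-transcribed and reporter sequences PCR-amplified, labelled and run on capillary electrophoresis. Reporters sit under cis-regulatory promoters sensing endogenous factors.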

Assay [5] in a line: ATG_M_19_CIS: Attagene CIS-FACTORIAL HepG2 Assay for M19 Transcription Factor (Internal Marker) (AID 2282939). Particulars: HepG2 Attagene CIS-FACTORIAL M19 internal marker reporter; actives raise or lower the signal. The method, boiled down:
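Following a 24 h exposure, RNA from transfected HepG2 cells was reverse-transcribed, PCR-amplified with reporter-specific primers, end-labelled with 6-FAM and HpaI-digested before capillary separation. Values represent gain or loss versus DMSO.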

The nature of assay [6]: ATG_ERE_CIS: Attagene CIS-FACTORIAL HepG2 Assay for Estrogen Response Element (ERE) (AID 2282940). Particulars: HepG2 ERE cis-reporter, Attagene RNA transcript; actives raise or lower the signal. The procedure, abridged:
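HepG2, transient cis-reporter units, 24 h exposure. RNA isolated, oligo(dT) RT, reporter-specific PCR, FAM extension, HpaI cut, CE detection. Gain/loss-of-signal vs DMSO.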

The nature of assay [7]: ATG_Ets_CIS: Attagene CIS-FACTORIAL HepG2 Assay for human Erythroblast Transformation Specific (ETS) (AID 2282941). Particulars: HepG2 ETS cis-reporter transcription, actives raise or lower the signal. The method, boiled down: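 Human HepG2 hepatoma cells were transiently transfected with promoter-driven reporter constructs and treated for 24 hours. Reporter transcripts were quantified by RT-PCR with fluorescent primer extension; bidirectional curve fitting used DMSO as reference.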

Assay [8] has as its target Hepatocyte nuclear factor 3-beta (Homo sapiens) (UniProt Q9Y261). Description: ATG_FoxA2_CIS: Attagene CIS-FACTORIAL HepG2 Assay for human Forkhead box A2 (FOXA2) (AID 2282942). The note with it: HepG2 cis-reporter transcription factor activity, 24 h; actives raise or lower the signal. The method, boiled down: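 24 h dosing of HepG2 bearing cis-reporter constructs; mRNA readout by RT-PCR/CE fluorescence; bidirectional fit, DMSO baseline.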

A short description of assay [9]: ATG_FoxO_CIS: Attagene CIS-FACTORIAL HepG2 Assay for human Forkhead box O (FoxO) (AID 2282943). Particulars: HepG2 Attagene cis-reporter, FoxO element, mRNA; actives raise or lower the signal. The procedure, abridged:
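24 h chemical exposure, HepG2 with transient cis-MRTU transfection. RNA extraction, oligo(dT) RT, reporter-specific PCR, primer-extension labelling, HpaI digestion, CE fragment analysis; bidirectional fit, DMSO baseline.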

Assay [10] is described as follows: ATG_GATA_CIS: Attagene CIS-FACTORIAL HepG2 Assay for human GATA Binding Protein (AID 2282944). The note with it: HepG2 GATA cis-element reporter, Attagene multiplex mRNA; actives raise or lower the signal. The method, boiled down:
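DMSO serves as negative control and baseline for bidirectional fitting of reporter mRNA changes. HepG2 cells bearing transiently transfected cis-promoter reporters were exposed 24 h; transcripts detected via RT-PCR and capillary electrophoresis.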

A short description of assay [11]: ATG_GLI_CIS: Attagene CIS-FACTORIAL HepG2 Assay for human Zinc Finger Protein GLI1 (AID 2282945). Particulars: HepG2, Attagene cis-factorial reporter mRNA, GLI element; actives raise or lower the signal. The method, boiled down: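 HepG2 cells transiently transfected with cis-promoter multiplexed reporter units report endogenous transcription factor activity. After 24 h chemical exposure, reporter mRNA was quantified by RT-PCR, 6-FAM labelling, HpaI digestion and capillary electrophoresis, with bidirectional fitting against DMSO.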

Assay [12] in a line: ATG_GRE_CIS: Attagene CIS-FACTORIAL HepG2 Assay for human Glucocorticoid Response Elements (GRE) (AID 2282947). The note with it: HepG2 GRE cis-reporter, Attagene multiplex mRNA; actives raise or lower the signal. The procedure, abridged:
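Following 24 h chemical exposure of transiently transfected HepG2 cells, total RNA was reverse-transcribed and reporter cDNA amplified, fluorescently labelled and sized by capillary electrophoresis. Signal gain or loss was fitted relative to DMSO vehicle.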

Assay [13] in a line: ATG_ISRE_CIS: Attagene CIS-FACTORIAL HepG2 Assay for human Interferon Regulatory Factor 1 (IRF1) binding to an Interferon-Stimulated Response Element (ISRE) (AID 2282948). The note with it: HepG2 ISRE cis-reporter (Attagene), mRNA transcription readout; actives raise or lower the signal. The method, boiled down:
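Cell-based cis-reporter assay; HepG2; 24 h exposure; reporter mRNA by RT-PCR plus capillary electrophoresis fluorescence; activity in either direction scored relative to DMSO.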

The nature of assay [14]: ATG_M_32_CIS: Attagene CIS-FACTORIAL HepG2 Assay for M32 Transcription Factor (Internal Marker) (AID 2282949).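 Note: background control marker of the multiplexed CIS panel rather than a real target.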 Particulars: HepG2 Attagene cis-factorial M32 reporter, mRNA; actives raise or lower the signal. The procedure, abridged: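 HepG2 cells transiently transfected with multiplexed cis-regulated reporter units, dosed 24 h. Reporter mRNA quantified by RT-PCR, 6-FAM labelling, HpaI digestion and capillary electrophoresis; bidirectional fit vs DMSO.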

Assay [15] is described as follows: ATG_M_06_CIS: Attagene CIS-FACTORIAL HepG2 Assay for M06 Transcription Factor (Internal Marker) (AID 2282950). Particulars: HepG2 Attagene CIS-FACTORIAL M06 internal marker reporter; actives raise or lower the signal. The method, boiled down: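 Fluorescence-labelled RT-PCR products from cis-promoter reporter units, cut with HpaI and resolved by capillary electrophoresis, give the signal. Cells are human HepG2, dosed for 24 h. Serves as background control, fitted relative to DMSO.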

Assay [16] concerns the target Hypoxia-inducible factor 1-alpha (Homo sapiens) (UniProt Q16665). Description: ATG_HIF1a_CIS: Attagene CIS-FACTORIAL HepG2 Assay for human Hypoxia Inducible Factor 1 (HIF1A) (AID 2282951). Particulars: HepG2 Attagene cis-factorial HIF1a reporter transcription; actives raise or lower the signal. The procedure, abridged:
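After 24 h chemical exposure of reporter-transfected HepG2 cells, reporter cDNA was PCR-amplified, labelled by 6-FAM primer extension (2 min 95 C, 20 s 68 C, 10 min 72 C), HpaI-cut (2 h, 37 C) and analysed by CE.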

The target of assay [17] is Hepatocyte nuclear factor 6 (Homo sapiens) (UniProt Q9UBC0). Description: ATG_HNF6_CIS: Attagene CIS-FACTORIAL HepG2 Assay for human Hepatocyte Nuclear Factor 6 (HNF6) (AID 2282952). The note with it: HepG2 Attagene cis-factorial HNF6 reporter transcription; actives raise or lower the signal. The method, boiled down: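 HepG2 cells transiently transfected with cis-element-driven multiple reporter transcription units, dosed 24 h; reporter mRNA quantified by RT-PCR, FAM primer extension, HpaI digestion and capillary electrophoresis; bidirectional fit versus DMSO baseline.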

Assay [18] deals with Heat shock factor protein 1 (Homo sapiens) (UniProt Q00613). In words: ATG_HSE_CIS: Attagene CIS-FACTORIAL HepG2 Assay for human Heat Shock Transcription Factor 1 (HSE) (AID 2282953). The note with it: HepG2 HSE cis-reporter, Attagene RNA transcription; actives raise or lower the signal. The method, boiled down:
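After a 24 h incubation with test chemical, transfected HepG2 cells were harvested for RNA; reporter transcripts were measured by RT-PCR and capillary electrophoresis. Values reflect gain or loss of signal relative to DMSO.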

Assay [19] is described as follows: ATG_MRE_CIS: Attagene CIS-FACTORIAL HepG2 Assay for human Metal Responsive Element (MRE) (AID 2282954). Particulars: HepG2 MRE cis-reporter transcription, Attagene multiplex; actives raise or lower the signal. The procedure, abridged:
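Step one: transfect HepG2 with cis-regulated reporter units. Step two: dose 24 h. Step three: isolate RNA, RT-PCR, 6-FAM label, HpaI digest, capillary electrophoresis. Fit bidirectionally to DMSO.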

Calls of active or inactive are those of the source. Rule for the calls: active = hit-call score of the fitted dose curve at least 0.9, where 1 is the maximum; inactive = score below 0.9.

Sequence of Hepatocyte nuclear factor 6 (Homo sapiens) (Q9UBC0 whole entry, looked up): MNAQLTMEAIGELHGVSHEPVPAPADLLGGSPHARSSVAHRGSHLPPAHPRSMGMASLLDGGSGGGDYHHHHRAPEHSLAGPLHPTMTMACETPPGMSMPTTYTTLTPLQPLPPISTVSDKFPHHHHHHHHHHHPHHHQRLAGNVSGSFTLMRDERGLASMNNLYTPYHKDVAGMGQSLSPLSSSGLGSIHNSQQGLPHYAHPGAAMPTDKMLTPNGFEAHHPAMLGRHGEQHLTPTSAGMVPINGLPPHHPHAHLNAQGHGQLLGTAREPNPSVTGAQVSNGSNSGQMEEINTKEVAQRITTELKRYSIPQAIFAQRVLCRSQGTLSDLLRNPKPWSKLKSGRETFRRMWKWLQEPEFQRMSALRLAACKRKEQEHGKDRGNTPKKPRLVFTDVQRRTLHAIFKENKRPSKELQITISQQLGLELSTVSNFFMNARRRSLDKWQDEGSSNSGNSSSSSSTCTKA
Sequence of Hypoxia-inducible factor 1-alpha (Homo sapiens) (Q16665 whole entry, looked up): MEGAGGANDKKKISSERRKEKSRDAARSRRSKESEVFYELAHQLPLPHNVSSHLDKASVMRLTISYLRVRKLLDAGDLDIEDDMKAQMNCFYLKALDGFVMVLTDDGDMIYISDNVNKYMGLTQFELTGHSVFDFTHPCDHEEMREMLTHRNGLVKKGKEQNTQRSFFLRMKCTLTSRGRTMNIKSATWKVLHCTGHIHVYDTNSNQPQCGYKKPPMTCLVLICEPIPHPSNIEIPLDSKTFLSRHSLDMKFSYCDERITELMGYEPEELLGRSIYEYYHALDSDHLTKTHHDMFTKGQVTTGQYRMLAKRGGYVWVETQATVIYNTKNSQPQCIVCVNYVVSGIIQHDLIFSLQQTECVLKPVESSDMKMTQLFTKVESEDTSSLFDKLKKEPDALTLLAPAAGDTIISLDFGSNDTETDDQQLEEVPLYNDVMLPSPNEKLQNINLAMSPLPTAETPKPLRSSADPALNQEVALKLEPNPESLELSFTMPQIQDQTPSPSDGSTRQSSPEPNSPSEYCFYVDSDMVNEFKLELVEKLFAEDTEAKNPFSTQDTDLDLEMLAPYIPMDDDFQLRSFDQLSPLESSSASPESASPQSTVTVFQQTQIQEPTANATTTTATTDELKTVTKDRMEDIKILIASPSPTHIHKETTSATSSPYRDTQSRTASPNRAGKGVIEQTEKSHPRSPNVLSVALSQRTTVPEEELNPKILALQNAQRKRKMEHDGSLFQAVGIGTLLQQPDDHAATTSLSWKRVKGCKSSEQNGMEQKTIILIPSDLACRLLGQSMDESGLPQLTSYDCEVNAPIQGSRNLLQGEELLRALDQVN
Sequence of Transcription factor E2F1 (Homo sapiens) (Q01094 whole entry, looked up): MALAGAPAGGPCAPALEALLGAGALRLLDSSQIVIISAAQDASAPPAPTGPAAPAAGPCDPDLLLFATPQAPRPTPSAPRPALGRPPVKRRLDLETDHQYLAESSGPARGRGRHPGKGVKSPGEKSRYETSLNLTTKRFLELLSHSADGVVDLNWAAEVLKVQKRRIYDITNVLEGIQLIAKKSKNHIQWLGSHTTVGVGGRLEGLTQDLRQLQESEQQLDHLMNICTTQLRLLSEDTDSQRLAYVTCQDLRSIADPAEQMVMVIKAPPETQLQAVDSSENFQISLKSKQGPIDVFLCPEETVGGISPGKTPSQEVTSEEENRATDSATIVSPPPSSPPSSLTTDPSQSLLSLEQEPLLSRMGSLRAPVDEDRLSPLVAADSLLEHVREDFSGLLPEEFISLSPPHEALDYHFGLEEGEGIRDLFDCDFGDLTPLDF
Sequence of Hepatocyte nuclear factor 3-beta (Homo sapiens) (Q9Y261 whole entry, looked up): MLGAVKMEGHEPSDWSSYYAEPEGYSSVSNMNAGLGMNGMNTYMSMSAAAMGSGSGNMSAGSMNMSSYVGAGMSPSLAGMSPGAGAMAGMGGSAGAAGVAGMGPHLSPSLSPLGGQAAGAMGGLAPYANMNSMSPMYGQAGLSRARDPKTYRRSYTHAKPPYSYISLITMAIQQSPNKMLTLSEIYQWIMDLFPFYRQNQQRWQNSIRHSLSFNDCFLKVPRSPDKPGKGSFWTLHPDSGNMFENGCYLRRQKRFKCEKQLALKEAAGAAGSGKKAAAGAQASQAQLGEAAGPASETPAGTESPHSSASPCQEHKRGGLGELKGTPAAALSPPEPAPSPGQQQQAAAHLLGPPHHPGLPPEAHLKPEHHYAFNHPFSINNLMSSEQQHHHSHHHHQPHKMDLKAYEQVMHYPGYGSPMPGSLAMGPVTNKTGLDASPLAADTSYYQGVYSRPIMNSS
Sequence of Heat shock factor protein 1 (Homo sapiens) (Q00613 whole entry, looked up): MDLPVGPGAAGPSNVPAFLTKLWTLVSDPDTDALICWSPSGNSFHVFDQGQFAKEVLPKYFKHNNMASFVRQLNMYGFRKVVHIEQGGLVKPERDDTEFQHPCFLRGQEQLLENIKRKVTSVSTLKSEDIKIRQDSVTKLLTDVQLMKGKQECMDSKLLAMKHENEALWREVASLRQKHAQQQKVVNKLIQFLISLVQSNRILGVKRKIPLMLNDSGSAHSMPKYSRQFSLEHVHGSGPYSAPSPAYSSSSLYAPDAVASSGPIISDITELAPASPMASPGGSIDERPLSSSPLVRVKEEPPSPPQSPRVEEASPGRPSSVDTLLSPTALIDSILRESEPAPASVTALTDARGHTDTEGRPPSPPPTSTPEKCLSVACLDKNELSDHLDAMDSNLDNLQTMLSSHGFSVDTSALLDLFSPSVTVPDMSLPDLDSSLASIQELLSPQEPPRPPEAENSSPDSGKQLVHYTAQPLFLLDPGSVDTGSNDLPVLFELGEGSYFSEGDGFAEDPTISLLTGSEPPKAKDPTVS

With `CCCCOCC(C)O` (configuration not stated), the result in assay [1], in [2], in assay [3], in [4], in assay [5] and in assay [6] was inactive. The outcome in assay [7], in [8], in assay [9], in assay [10], in assay [11] and in assay [12] was inactive. Also, the result in [13], in assay [14], in assay [15], in [16], in assay [17] and in [18] was inactive. The outcome in [19] was inactive.

In the case of `CC(C)(O)Cc1ccccc1`, the result in [1], in [2], in assay [3], in assay [4], in [5] and in assay [6] was inactive. Further, the result in assay [7], in assay [8], in assay [9], in [10], in assay [11] and in [12] was inactive. Also, the outcome in assay [13], in assay [14], in [15], in [16], in assay [17] and in assay [18] was inactive. The result in assay [19] was inactive.

As for `CC1C(C)(C)C2=C(C(=O)CCC2)C1(C)C` (configuration not stated), the call in assay [1], in assay [2], in [3], in [4], in assay [5] and in assay [7] was inactive. Besides, the compound was called inactive in assay [8], in assay [9], in assay [10], in assay [11], in [12] and in [13]. Moreover, the outcome in assay [14], in [15], in [16], in assay [17], in assay [18] and in assay [19] was inactive. Further, the AC50 in assay [6] was 26.6 µM (active).
